The experiment concerns the target T1, Protein deacetylase HDAC6 (Homo sapiens) (UniProt Q9UBN7).
T1 sequence (whole entry): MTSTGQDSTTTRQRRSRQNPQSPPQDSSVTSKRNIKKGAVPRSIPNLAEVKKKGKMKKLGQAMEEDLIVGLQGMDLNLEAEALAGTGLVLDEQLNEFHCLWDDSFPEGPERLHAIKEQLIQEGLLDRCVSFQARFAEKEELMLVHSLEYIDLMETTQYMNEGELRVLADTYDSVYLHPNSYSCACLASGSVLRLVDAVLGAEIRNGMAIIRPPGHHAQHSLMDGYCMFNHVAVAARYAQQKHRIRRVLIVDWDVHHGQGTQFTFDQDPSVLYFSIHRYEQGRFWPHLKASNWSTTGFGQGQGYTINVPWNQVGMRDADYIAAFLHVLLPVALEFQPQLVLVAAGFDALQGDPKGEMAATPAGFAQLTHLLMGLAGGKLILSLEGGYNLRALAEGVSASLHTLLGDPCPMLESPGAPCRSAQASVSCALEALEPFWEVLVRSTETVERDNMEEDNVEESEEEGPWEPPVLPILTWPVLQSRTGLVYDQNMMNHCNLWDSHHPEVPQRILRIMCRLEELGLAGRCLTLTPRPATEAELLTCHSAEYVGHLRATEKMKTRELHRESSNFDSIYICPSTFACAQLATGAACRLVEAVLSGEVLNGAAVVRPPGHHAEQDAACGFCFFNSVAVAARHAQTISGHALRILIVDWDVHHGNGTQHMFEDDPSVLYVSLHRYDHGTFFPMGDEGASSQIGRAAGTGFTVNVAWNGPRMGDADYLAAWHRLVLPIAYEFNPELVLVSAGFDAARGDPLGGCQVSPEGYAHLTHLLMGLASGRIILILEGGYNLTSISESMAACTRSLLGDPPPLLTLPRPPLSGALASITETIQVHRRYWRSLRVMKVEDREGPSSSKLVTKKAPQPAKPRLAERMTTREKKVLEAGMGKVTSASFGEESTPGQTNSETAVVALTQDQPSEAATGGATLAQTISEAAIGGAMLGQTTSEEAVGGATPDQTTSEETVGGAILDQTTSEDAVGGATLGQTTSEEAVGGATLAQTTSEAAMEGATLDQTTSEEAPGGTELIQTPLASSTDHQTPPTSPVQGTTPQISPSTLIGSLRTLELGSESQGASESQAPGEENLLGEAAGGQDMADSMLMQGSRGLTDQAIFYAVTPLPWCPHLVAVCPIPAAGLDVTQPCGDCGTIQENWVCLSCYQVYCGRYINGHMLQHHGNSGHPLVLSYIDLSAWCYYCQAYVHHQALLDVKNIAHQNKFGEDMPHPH
The conditions noted are these: at 10 µM.

Structures are written as SMILES. About 390 (7%) of roughly 5,600 compounds showed an effect of 50% or more. The list comes from a sample in which strong results are over-represented; it also holds similar structures and randomly drawn compounds. Residues, ends and D or L forms follow the SMILES beside them. *: point of attachment. PhAc = O=C(Cc1ccccc1)*

The values that follow come from ChEMBL document CHEMBL4808148, “HDAC6 screening dataset using tau-based substrate in an enzymatic assay yields selective inhibitors and activators” (2021).

Consider `CCOCCOc1ccccc1C(N)=O`, for which the inhibition came to 5.9%.

In the case of `CN(C)CC/C=C1\c2ccccc2Sc2ccc(Cl)cc21`, the inhibition came out at 91.2%. On to `CC(C(=O)O)c1ccc2c(c1)Cc1ccccc1-2` (configuration not stated), for which the inhibition came to 63.7%. Consider `NC(=O)Cc1cccc(C(=O)c2ccccc2)c1N`, for which the inhibition was 48.4%.

In the case of `CCOC(=O)CNC(=O)[C@@H]1CCCN1C(=O)Cc1ccccc1` (PhAc-Pro-Gly-OEt), the inhibition was 4.19%. Then `CC1(C)CC[C@]2(NC(=O)C(C)(F)F)CC[C@]3(C)C(C(=O)C=C4[C@@]5(C)C=C(C#N)C(=O)C(C)(C)[C@@H]5CC[C@]43C)C2C1` (some centres not stated), with 19.7%; and `CO[C@@H]1[C@H](O)[C@@H](CO)O[C@H]1n1cnc2c(NC3CCCCC3)ncnc21`, with 13.2%; and `CN1c2ccccc2C(NCCCCCCC(=O)O)c2ccc(Cl)cc2S1(=O)=O` (configuration not stated), with 64.5%. On to `CCNCc1cc(C(C)(C)C)c(O)c(C(C)(C)C)c1`, for which the inhibition turned out to be 36.2%. Then `COc1ccc2cc(-c3cc(-c4cc(Cl)cc(Cl)c4)nn3[C@@H](C)c3ccc(C(=O)NCCC(=O)O)cc3)ccc2c1`, with 18.3%. Then `O=C(Oc1cccc2cccnc12)c1ccccc1`, with 87.1%; and `CCOc1nc2c(N)ncnc2n1CC`, with 7.36%. Then `CC1(C)[C@H]2CC[C@@]1(C)[C@H](O)[C@@H]2O` (racemic), with 31.2%. Take `CNC(=O)Oc1ccccc1OC(C)C`: the inhibition is 19.4%. In the case of `Cc1cc(OCc2nc(-c3ccccc3Cl)cs2)ccc1OCC(=O)O`, the inhibition was 33.8%. In the case of `O=C(O)CC1CC(c2ccccc2)=NO1` (configuration not stated), the inhibition turned out to be 32.1%. The figure for `Brc1c(Br)c(Br)c2[nH]nnc2c1Br` is 55.5%. Then `O=C(OCC(COC(=O)c1cccnc1)(COC(=O)c1cccnc1)COC(=O)c1cccnc1)c1cccnc1`, with 7.98%; and `CCOC(=O)[C@H](CCc1ccccc1)N[C@@H](C)C(=O)N1C(=O)N(C)C[C@H]1C(=O)O`, with 15.9%. Then `Oc1ccc(Cl)cc1`, with -5.79%.

`O=C1N=C(N2CCOCC2)CN1c1ccc(Cl)cc1`: the inhibition stood at 8.65%. Then `Nc1ncnc2c1c(-c1cnc3[nH]ccc3c1)nn2C1CCCC1`, with 27.2%. The figure for `Cc1ccc(C(=O)Nc2ccc(CN3CCN(C)CC3)c(C(F)(F)F)c2)cc1C#Cc1cnc2[nH]ncc2c1` is 69%; for `CC[C@H]1[C@@H](O)[C@@H]2[C@H](CC[C@]3(C)[C@@H]([C@H](C)CCOS(=O)(=O)O)CC[C@@H]23)[C@@]2(C)CC[C@@H](O)C[C@@H]12` it is -1.78%. The figure for `CN1CCN(c2cccc3[nH]c(=O)oc23)CC1` is 26.1%; for `O=C(Nc1cc(-c2ccccc2)nn1-c1ccccc1)c1ccc([N+](=O)[O-])cc1` it is 23%.

In the case of `O=C(Nc1ccc(S(=O)(=O)C(F)(F)F)cc1)C1=CCN(c2ncccc2C(F)(F)F)CC1`, the inhibition came out at 8.48%. The figure for `Cc1cc(/C=C2\SC(=O)N(c3ccccc3)C2=O)c(C)n1-c1cccnc1` is 96.7%; for `CNC(C)CC1CCCCC1` (configuration not stated) it is -3.99%; for `CCCCN(CC)c1c([N+](=O)[O-])cc(C(F)(F)F)cc1[N+](=O)[O-]` it is 10.6%.

`C[C@H]1C[C@@H]2[C@H]([C@@H](O)C[C@@]3(C)[C@H]2CC[C@]3(O)C(=O)COC(=O)CCC(=O)O)[C@@]2(C)C=CC(=O)C=C12`: the inhibition is 27.4%.

With `O=C(NNc1ccccc1)c1ccncc1`, the inhibition is 19%.

As to `CC(=O)c1ccc2c(c1)N(CCCN(C)C)c1ccccc1S2`, the inhibition came to 43.7%. The figure for `N#CCC(=O)c1ccccc1` is 19.1%; for `CN[C@H]1C[C@@H](N)[C@H](O)[C@@H](O[C@@H]2O[C@H](CO)[C@H](O)[C@@H]3OC4(O[C@H]23)O[C@H]([C@@H](N)CO)[C@H](O)[C@H](O)[C@H]4O)[C@@H]1O` (some centres not stated) it is 6.11%; for `O/N=C/c1cc[n+](COC[n+]2ccc(/C=N/O)cc2)cc1` it is -4.53%. For the compound `C=CC(=O)N1CCC[C@@H](n2nc(-c3ccc(Oc4ccccc4)cc3)c3c(N)ncnc32)C1`, the inhibition came out at 73%.

For the compound `CC1=C(O)C(=O)[C@@H]2O[C@@H]2C1=O`, the inhibition was determined as -8.14%. The figure for `Oc1ccc(-c2nc3cc(O)cc(Br)c3o2)cc1` is 101%; for `C[n+]1ccccc1CN=O` it is 10.8%. `CCN1CCCC(OC(=O)C(c2ccccc2)c2ccccc2)C1` (configuration not stated): the inhibition was -1.02%. Then `NC1=NC(=O)N([C@H]2C[C@H](O)[C@@H](CO)O2)CN1`, with 19.8%. In the case of `CCCSc1ccc2[nH]c(NC(=O)OC)nc2c1`, the inhibition turned out to be 58.8%. Then `CCn1cnc(C(=O)NC)c1C(=O)NC`, with -8.83%. The figure for `O=C(Nc1ccc(C(F)(F)F)cn1)N1CCN(c2ncccc2C(F)(F)F)CC1` is -6.44%. In the case of `O=C1CCC2CCC(=O)N12`, the inhibition is 5.05%.

For the compound `N[C@@H](CC(=O)N1CCn2c(nnc2C(F)(F)F)C1)Cc1n[nH]c2c(F)c(F)ccc12`, the inhibition is 18.7%.
